Among the test systems are HCT-15 colon; HT29 colon; SNB-19 CNS; U251 CNS; PC-3 prostate; SK-MEL-5 melanoma; UACC-62 melanoma; LOX IMVI melanoma; SK-MEL-28 melanoma; SK-MEL-2 melanoma; EKVX NSCLC; SN12C renal; UO-31 renal; TK-10 renal; ACHN renal; CAKI-1 renal; CCRF-CEM leukemia; MOLT-4 leukemia; A498 renal.
Common to all, as to assay: NCI-60 one-dose screen, 48 h (100 = growth as untreated, 0 = no growth, -100 = all killed)
Details in all cases: 10 µM unless noted

Compounds without any hit were thinned out: in the full panel of roughly 83,000, 20% have a hit.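 96-well plates, one dose, 48 hours. Percent growth reported; active if below 10.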 Unmarked numbers belong to inactive results. The source made the active and inactive calls.

Turning to `CCN1CCN(c2nc(NNC(=O)c3ccccc3)nc(N3CCN(C(c4ccccc4)c4ccccc4)CC3)n2)CC1`, the growth in the test on HCT-15 colon was 25.7%; in the test on HT29 colon it was 1.28% (active); with SNB-19 CNS, 72.5%; in the test with U251 CNS it was 49.4%; in the test on PC-3 prostate it was 48.5%; in the test with SK-MEL-5 melanoma, -92.4% (active). The growth in the test on UACC-62 melanoma was 80%; with LOX IMVI melanoma, -44.6% (active); in the test with SK-MEL-28 melanoma it was 82.9%; in the test with SK-MEL-2 melanoma, 78.4%; in the test on EKVX NSCLC, 66.6%; with SN12C renal, 70.8%. The growth with UO-31 renal was 30.8%; in the test with TK-10 renal it was 95.1%; with ACHN renal it was 81.1%; in the test on CAKI-1 renal, 42.7%; in the test with CCRF-CEM leukemia, 39.4%; with MOLT-4 leukemia, 8.93% (active).
With `CCOc1cc2c(Cl)ncnc2c(OCC)c1OCC`, the growth in the test with HCT-15 colon is 55.1%; in the test on HT29 colon it was 78.4%; in the test with SNB-19 CNS, 97.3%; with U251 CNS, 82.6%; with PC-3 prostate, 18.1%; in the test with SK-MEL-5 melanoma, 77.4%. Moreover, the growth is 64.3% with UACC-62 melanoma; 83.1% in the test with LOX IMVI melanoma; 58.1% with SK-MEL-28 melanoma; 52.2% in the test on SK-MEL-2 melanoma; 88.4% in the test on EKVX NSCLC; 94% in the test on SN12C renal. The growth is -17.7% (active) in the test with UO-31 renal; 105% in the test with TK-10 renal; 60.1% in the test with ACHN renal; 91.1% in the test with A498 renal; 11.2% in the test on CCRF-CEM leukemia; 21.7% in the test with MOLT-4 leukemia.
For `O=Nc1c(-c2cccc([N+](=O)[O-])c2)nc2ncccn12`, the growth in the test with HCT-15 colon was 73.7%; in the test with HT29 colon, 79.5%; in the test on SNB-19 CNS it was 94.3%; in the test with U251 CNS, 96.9%; in the test on PC-3 prostate it was 66.5%; with SK-MEL-5 melanoma, 96.2%. In addition, the growth is 92.8% in the test with UACC-62 melanoma; 95.4% in the test on LOX IMVI melanoma; 115% in the test with SK-MEL-28 melanoma; 85.2% in the test on SK-MEL-2 melanoma; 108% with EKVX NSCLC; 91.5% in the test on SN12C renal. Besides, the growth with UO-31 renal was -3.03% (active); in the test on TK-10 renal it was 85%; in the test on ACHN renal, 29.1%; in the test on A498 renal it was 103%; with CCRF-CEM leukemia, -27.2% (active); in the test on MOLT-4 leukemia, 7.7% (active).
With `O=C(NNC(=S)Nc1ccccc1)c1cc2ccc1CCc1ccc(cc1)CC2`, the growth with HCT-15 colon is 40.2%; with HT29 colon, 76.1%; in the test on SNB-19 CNS it was 56.9%; in the test on U251 CNS, 49.3%; in the test with PC-3 prostate, 57.8%; with SK-MEL-5 melanoma, 43.8%. Also, the growth is 55.9% with UACC-62 melanoma; 59.4% in the test with LOX IMVI melanoma; 73.5% with SK-MEL-28 melanoma; 74.5% in the test with SK-MEL-2 melanoma; 76.3% in the test on EKVX NSCLC; 58.3% in the test with SN12C renal. Also, the growth is 82.2% with UO-31 renal; 99.6% in the test with TK-10 renal; 63.8% in the test with CAKI-1 renal; 61% in the test with A498 renal; 33.8% with CCRF-CEM leukemia; 57% with MOLT-4 leukemia.
Regarding `Clc1cc2c(nn1)Nc1ccccc1S2`, the growth with HCT-15 colon is 101%; with HT29 colon, 102%; in the test on SNB-19 CNS it was 88.5%; in the test on U251 CNS, 97.3%; in the test with PC-3 prostate it was 92.4%; in the test on SK-MEL-5 melanoma, 95%. Besides, the growth in the test with UACC-62 melanoma is 95.2%; in the test with LOX IMVI melanoma it was 98.6%; in the test with SK-MEL-28 melanoma it was 109%; in the test with SK-MEL-2 melanoma, -4.79% (active); in the test with EKVX NSCLC, 52.3%; in the test with SN12C renal, 97.1%. For the same compound, the growth was 106% in the test with UO-31 renal; 129% with TK-10 renal; 99.1% in the test with ACHN renal; 89.1% in the test on A498 renal; 93.7% in the test with CCRF-CEM leukemia; 96.3% in the test on MOLT-4 leukemia.
Take `C=CCSc1n[nH]c(-c2cccs2)n1`: the growth was 103% in the test with HCT-15 colon; 102% in the test on HT29 colon; 103% with SNB-19 CNS; 99.3% with U251 CNS; 108% with PC-3 prostate; 104% with SK-MEL-5 melanoma. Also, the growth in the test on UACC-62 melanoma was 101%; with LOX IMVI melanoma it was 99.8%; in the test on SK-MEL-28 melanoma it was 129%; with SK-MEL-2 melanoma, 3.39% (active); in the test on EKVX NSCLC, 108%; with SN12C renal, 97.2%. In addition, the growth with UO-31 renal is 118%; with TK-10 renal, 121%; in the test on ACHN renal, 105%; with A498 renal it was 101%; in the test with CCRF-CEM leukemia it was 94.6%; with MOLT-4 leukemia, 99.5%.
For `COc1ccc(N=Cc2c(O)ccc3c2oc2cc(Cl)c(O)c(Cl)c23)cc1`, the growth was 86.6% in the test with HCT-15 colon; 105% in the test with HT29 colon; 104% in the test on SNB-19 CNS; 87.8% in the test on U251 CNS; 103% in the test on PC-3 prostate; 96.3% in the test on SK-MEL-5 melanoma. Besides, the growth with UACC-62 melanoma is 84.2%; with LOX IMVI melanoma, 64.5%; in the test with SK-MEL-28 melanoma, 141%; in the test on SK-MEL-2 melanoma, -1.58% (active); in the test with EKVX NSCLC, 108%; with SN12C renal, 102%. Also, the growth with UO-31 renal was 103%; in the test on TK-10 renal, 120%; in the test with ACHN renal it was 96.2%; with A498 renal it was 107%; in the test on CCRF-CEM leukemia, 77.9%; with MOLT-4 leukemia, 89.1%.
As to `COc1cc2c(cc1OCCCCCn1c3ccccc3c3ccccc31)N=C[C@@H]1CCCN1C2=O`, the growth was -74.3% (active) with HCT-15 colon; -45.8% (active) in the test on HT29 colon; -49.9% (active) in the test on SNB-19 CNS; -58% (active) with U251 CNS; -41.8% (active) in the test with PC-3 prostate; -100% (active) in the test on SK-MEL-5 melanoma. Besides, the growth is -90.3% (active) in the test with UACC-62 melanoma; -64.8% (active) with LOX IMVI melanoma; -78.8% (active) in the test with SK-MEL-28 melanoma; -65.7% (active) in the test with SK-MEL-2 melanoma; 46.6% in the test on EKVX NSCLC; -54.8% (active) in the test on SN12C renal. In addition, the growth was -75.8% (active) in the test with UO-31 renal; -37.8% (active) in the test on TK-10 renal; -63% (active) in the test on ACHN renal; 38.3% in the test on CAKI-1 renal; -0.543% (active) with CCRF-CEM leukemia; -39.9% (active) with MOLT-4 leukemia.

Values taken from PubChem BioAssay (NCI).
